Screening data from PubChem.
TRPML1 inh: qHTS for Inhibitors of the Human Mucolipin Transient Receptor Potential 1 (TRPML1) | activity change, negative = inhibition, % (no concentration beside the values) | AID 624415, 2012 | TRPML1-inducible cells, Ca2+ dye fluorescence, FDSS; hits give low values; inhibition of EC80 agonist-evoked calcium signal | 390,000 tested, 0.02% active; in the data active = activity change below about -50%; inconclusive = between about -30% and that limit;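 also: stimulus is agonist 54-4 at its EC80 concentration; % is scaled to controls: 0 for no effect and ±100 for the full control effect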
Target sequence (Q9GZU1 whole entry, looked up): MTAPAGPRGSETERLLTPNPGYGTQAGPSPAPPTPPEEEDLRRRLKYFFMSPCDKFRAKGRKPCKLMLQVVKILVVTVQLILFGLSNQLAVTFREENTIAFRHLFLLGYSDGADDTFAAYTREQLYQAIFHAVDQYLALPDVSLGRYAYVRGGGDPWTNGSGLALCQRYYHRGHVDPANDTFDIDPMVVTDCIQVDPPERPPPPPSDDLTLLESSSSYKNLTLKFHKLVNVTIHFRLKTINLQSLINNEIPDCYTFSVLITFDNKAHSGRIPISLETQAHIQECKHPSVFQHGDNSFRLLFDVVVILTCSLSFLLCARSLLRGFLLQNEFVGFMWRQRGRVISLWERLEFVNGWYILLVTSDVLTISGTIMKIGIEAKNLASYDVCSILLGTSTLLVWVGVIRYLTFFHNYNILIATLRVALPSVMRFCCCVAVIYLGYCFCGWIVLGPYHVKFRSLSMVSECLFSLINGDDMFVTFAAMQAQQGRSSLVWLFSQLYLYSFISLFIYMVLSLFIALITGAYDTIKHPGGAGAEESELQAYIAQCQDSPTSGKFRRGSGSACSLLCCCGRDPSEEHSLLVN
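Calcium fluorescence in TRPML1-DL cells induced overnight with Tet: a 110 s read after compound pin addition, then a 110 s antagonist read after challenge with 54-4 at 4 uM final (EC80).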
D3 ag: qHTS of D3 Dopamine Receptor Agonist: qHTS | D(3) dopamine receptor (Homo sapiens), P35462 | D3R DiscoveRx beta-arrestin cells, luminescence, 90 min | max activation, % | 410,000 tested, 0.58% active; in the data active = max activation above about 30%; also: 0% is about no effect
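Cells at 1500/well, incubated overnight, then treated with pinned compounds (dopamine as control) for 90 min at 37 degrees C. DiscoveRx reagent added for 30 - 60 minutes at room temperature; luminescence read.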
D3 antag: qHTS of D3 Dopamine Receptor Antagonist: qHTS; D(3) dopamine receptor (Homo sapiens), P35462; max response, negative = inhibition, %; 360,000 tested, 2.5% active; D3R cells, DiscoveRx beta-arrestin luminescence, antagonist mode; hits give low values; in the data active = max response below about -50%; inconclusive = no clear call, values can overlap the other calls; also: % is scaled to controls: 0 for no effect and ±100 for the full control effect
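Cells plated overnight at 1500 cells/well, then exposed to library compounds with dopamine controls for 90 minutes at 37 degrees C. DiscoveRx reagent added for 30–60 minutes at room temperature; luminescence read, quantitative HTS format.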
TRPML1 ag: qHTS for Agonists of the Human Mucolipin Transient Receptor Potential 1 (TRPML1); 410,000 tested, 0.12% active; activation, % (no concentration beside the values); Mucolipin-1 (Homo sapiens), Q9GZU1; TRPML1-expressing cells, Ca2+ dye fluorescence, FDSS; in the data active = activation above about 50%; inconclusive = mostly about 30% to 49%; also: 0% is about no effect
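TRPML1-DL cells, Tet-induced overnight (~16 h, 37 degrees C), loaded 45-90 min at room temperature with Ca8 no-wash calcium dye plus quencher. FDSS fluorescence: 10 s baseline, compound pin-transfer, 110 s agonist read, then EC80 54-4 (4uM final) and 110 s antagonist read.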
Active calls of the source: *. Shown are actives, neighbours in structure and some others; about 2.9% of the full set was active somewhere.

How did CC(=O)Nc1c(I)cc(I)c(C(=O)O)c1I do in these assays?
D3 ag: 65.8*

What do the screens show for `CCN(CC)c1ccc2cc(S(=O)(=O)c3ccc(Cl)cc3)c(=O)oc2c1`?
TRPML1 inh: -3.5; D3 ag: 3.2; D3 antag: -16.1; TRPML1 ag: 16.5

Results for CN(C)CCOc1cccc(Cl)c1 ?
TRPML1 inh: -5.4; D3 ag: -5.4; D3 antag: inconclusive; TRPML1 ag: -0.2

How did CC(C)Oc1ccc(CNC(=O)CCCn2c(=O)c3cccn3c3ccccc32)cc1 do in these assays?
TRPML1 inh: -10.1; D3 ag: -8.9; TRPML1 ag: 5.0

How did Clc1ccccc1-c1ccc(CN2CCN(c3ccccc3)CC2)o1 do in these assays?
TRPML1 inh: -16.2; D3 ag: 2.5; D3 antag: -66.5*; TRPML1 ag: 1.9

How did Fc1ccc(NC(=S)NN=C2CCCCCC2)cc1 do in these assays?
TRPML1 inh: -2.0; D3 ag: -6.4; D3 antag: -149.6*; TRPML1 ag: -0.3

How did Ic1ccc(/C=C2\C=Cc3ccccc32)cc1 do in these assays?
TRPML1 ag: -0.5

How did c1ccc(N2CCN(Cc3ccc4c(c3)OCO4)CC2)nc1 do in these assays?
TRPML1 inh: 11.4; D3 ag: 47.3*; D3 antag: inconclusive; TRPML1 ag: 0.3

Results for O=C(CNC(=O)c1ccccc1)NCC(=O)OCC(=O)c1ccc2ccccc2c1 ?
TRPML1 ag: -0.6

What do the screens show for `COc1cc(C(CCN2CCCC(C)C2)c2c(OC)cc(OC)c3c2OC(=O)CC3c2ccc(N(C)C)cc2)cc(OC)c1OC` (stereo not given)?
TRPML1 inh: -6.9; D3 ag: -22.3; D3 antag: -59.5*; TRPML1 ag: 0.5

Results for CCC(=O)N1CCc2cc(S(=O)(=O)NCCN3CCCCC3CC)ccc21 (stereo not given) ?
TRPML1 inh: 13.1; D3 ag: -6.6; D3 antag: -59.3*; TRPML1 ag: 1.2

What do the screens show for `O=C(C1CCN(CC2CC=CCC2)CC1)N(CCc1ccccc1)Cc1ccccc1` (stereo not given)?
TRPML1 inh: 38.5; D3 ag: -25.1; D3 antag: -61.0*; TRPML1 ag: 1.1

How did Cc1ccc2nc(CN3CCN(S(=O)(=O)c4ccc(F)cc4)CC3)oc2c1 do in these assays?
TRPML1 inh: 5.3; D3 ag: -4.5; TRPML1 ag: 0.8

Results for O=C(C1CC1)N1CCN=C1SCc1ccccc1Cl ?
TRPML1 inh: -1.3; D3 ag: -7.1; D3 antag: -59.6*; TRPML1 ag: -0.3

How did CCc1cccc(NC(=O)Cn2cc(C(=O)c3ccncc3)c(=O)c3cc(C)c(C)cc32)c1 do in these assays?
TRPML1 inh: 5.8; D3 ag: -8.1; TRPML1 ag: 0.1

How did COc1ccc2c(c1)c1nnc(SC)nc1n2Cc1ccccc1 do in these assays?
TRPML1 ag: -0.4

Results for Cc1ccc(N2C(=O)C(CC(=O)Nc3ccc(F)cc3)N(CCC3=CCCCC3)C2=O)cc1 (stereo not given) ?
TRPML1 inh: 10.7; D3 ag: -7.6; TRPML1 ag: 1.3

How did O=C(CCN1CCOCC1)c1ccc(N2CCCCC2)cc1 do in these assays?
TRPML1 inh: -12.1; D3 ag: -49.7; D3 antag: -76.3*; TRPML1 ag: 2.4

What do the screens show for `COCCNC(=O)c1ccc(C)cc1C`?
TRPML1 inh: -19.6; D3 ag: -6.8; D3 antag: -1.1; TRPML1 ag: 0.1

Results for C=CCNCCCCOc1ccc(C)cc1[N+](=O)[O-] ?
TRPML1 inh: 1.3; D3 ag: 1.2; D3 antag: -82.3*; TRPML1 ag: -0.2

What do the screens show for `CN(C)CC#CCC(O)(c1ccccc1)C1CCCCC1` (stereo not given)?
TRPML1 inh: 1.0; D3 ag: -13.1; D3 antag: -55.0*; TRPML1 ag: -0.2

What do the screens show for `CCOC(=O)c1c(-c2cccs2)csc1NC(=O)CCCC(=O)O`?
TRPML1 inh: 7.7; D3 ag: 44.4*; D3 antag: -5.3; TRPML1 ag: 0.9

How did COc1ccc(-c2nc(C)c(CCNC(=O)C(=O)Nc3cc(C)cc(C)c3)s2)cc1OC do in these assays?
TRPML1 inh: -7.6; D3 ag: 6.4; TRPML1 ag: 5.0

Results for Cc1cccnc1C(NC(=O)C1CCN(CCOc2ccc(F)cc2)CC1)c1ccc(Cl)cc1 (stereo not given) ?
D3 ag: -22.0; D3 antag: 0.0; TRPML1 ag: 0.0

What do the screens show for `CC(=O)C(=Cc1ccc(-c2ccccc2)cc1)C(=O)c1ccccc1`?
D3 ag: -9.6; D3 antag: -53.1*; TRPML1 ag: -0.2

How did Cc1ccc(CN(Cc2cccn2-c2nnc(N3CCCC3=O)s2)C(=O)Nc2ccccc2Cl)cc1 do in these assays?
TRPML1 inh: 16.1; D3 ag: -7.3; TRPML1 ag: 1.1

Results for CCOC(=O)C(C)(C)N(Cc1ccccc1C)S(=O)(=O)c1ccc(Cl)c([N+](=O)[O-])c1 ?
TRPML1 inh: 21.8; D3 ag: -3.2; D3 antag: -50.5*; TRPML1 ag: 0.4

How did Cc1nc(N2CCCC2)c2c(C(=O)Nc3ccc(C)c(Cl)c3)c(C)oc2n1 do in these assays?
TRPML1 inh: 7.8; D3 ag: 1.1; TRPML1 ag: 0.7

Results for CCc1nn(CC(=O)NCCCN2CCc3ccccc3C2)c(=O)c2cc3sccc3n12 ?
TRPML1 inh: 1.7; D3 ag: -15.5; D3 antag: -112.4*; TRPML1 ag: 0.4

Results for Cc1cc(C)c2c(CN3CCN(C/C=C/c4ccccc4)CC3)cc(=O)oc2c1 ?
TRPML1 inh: 7.7; D3 ag: -1.6; D3 antag: -64.2*; TRPML1 ag: 2.9

How did Cc1nn(-c2ccccc2)c(Cl)c1C(=O)N1CCN(c2ncnc3c2cnn3-c2ccccc2)CC1 do in these assays?
TRPML1 inh: 13.0; D3 ag: 40.7*; D3 antag: -10.4; TRPML1 ag: 2.7

Results for CC1=C([N+](=O)[O-])C(c2cccc(Br)c2)C2=C(N1)c1ccccc1C2=O (stereo not given) ?
TRPML1 inh: 0.3; D3 ag: 2.3; D3 antag: -94.4*; TRPML1 ag: -0.3

Results for COc1cccc(CN2CCN(S(=O)(=O)c3ccccc3)CC2)c1OC ?
TRPML1 inh: -21.0; D3 ag: 4.4; D3 antag: 2.1; TRPML1 ag: 2.6

How did OCCC1CN(Cc2cc3ccccc3o2)CCN1Cc1ccc(F)cc1 (stereo not given) do in these assays?
TRPML1 inh: -6.2; D3 ag: -23.2; D3 antag: inconclusive; TRPML1 ag: 0.1

What do the screens show for `Cc1cccc(OCCCOc2cccc3cccnc23)c1C`?
TRPML1 inh: -11.2; D3 ag: 4.9; D3 antag: -54.0*; TRPML1 ag: 2.4
